The entries come from a sample that favours hits as a whole.
Sm TGR inh – inhibitors of Schistosoma mansoni thioredoxin glutathione reductase. Q962Y6. purified TGR, DTNB reduction, TNB absorbance 405 nm. Potency, µM (highest dose often 114 µM), actives largely listed as inhibitors. actives 3% (n = 360,000); note: nearly all actives have a fitted effect of over 60% in size
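TGR 20 nM + NADPH 100 uM (dispensed conc.), cpd preinc 15 min RT; start with NADPH (500 uM addition) then DTNB (15 mM addition). Kinetic TNB absorbance, 405 nm filter. Four-parameter Hill fit across titration.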
Cycloheximide cs – affects cycloheximide protein synthesis inhibition readout, counter-screen. cell reporter, cycloheximide protein synthesis inhibition counterscreen. max response, %. AID 2314. actives 12% (n = 300,000); in the data active = max response mostly above about 13%, no sharp cut-off; inactive = mostly below about 14%; note: read at 38.3 µM for the half of the compounds with a filed dose
Shiga inhibitor – Shiga toxin inhibition; Vero cells, Shiga toxin protein synthesis inhibition reporter; AID 2315; actives 9.2% (n = 290,000); inhibition, % at 38.7 µM; in the data active = inhibition mostly above about 28%, no sharp cut-off; inactive = mostly below about 43%
LmPK inh – LmPK (Leishmania mexicana) enzyme inhibition | Q27686 | purified LmPK, Kinase-Glo ATP luminescence, 1 h | Potency, µM (series often up to 57.5 µM), most hits filed as inhibitors | actives 0.37% (n = 290,000) | AID 1721
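In 50 mM imidazole pH 7.2 with 7 mM MgCl2, LmPK (0.1 nM) turned over PEP (0.5 mM) and ADP (0.1 mM) for 1 h at room temperature. Luciferase read-out of ATP.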
Tb PYK inh – T. brucei pyruvate kinase inhibition; Q57TT1; TbPYK enzyme, Kinase-Glo Plus ATP luminescence, 45 min; Potency, µM (series often up to 76.8 µM), most hits filed as inhibitors; actives 0.12% (n = 410,000); note: nearly all actives have a fitted effect of over 50% in size
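Screened from lowest to highest concentration, compounds were pinned into TbPYK/substrate mixtures, and ADP (130 uM final) was added. Plates sat at room temperature for 45 min prior to Kinase-Glo Plus detection by luminescence.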
Giardia FBPA inh – Giardia lamblia aldolase inhibition | A8B2U2 | purified Giardia FBPA | Potency, µM (series often up to 59.6 µM), most hits filed as inhibitors | actives 0.71% (n = 290,000) | AID 2451; note: nearly all actives have a fitted effect of over 55% in size
Target sequence (A8B2U2 whole entry, looked up): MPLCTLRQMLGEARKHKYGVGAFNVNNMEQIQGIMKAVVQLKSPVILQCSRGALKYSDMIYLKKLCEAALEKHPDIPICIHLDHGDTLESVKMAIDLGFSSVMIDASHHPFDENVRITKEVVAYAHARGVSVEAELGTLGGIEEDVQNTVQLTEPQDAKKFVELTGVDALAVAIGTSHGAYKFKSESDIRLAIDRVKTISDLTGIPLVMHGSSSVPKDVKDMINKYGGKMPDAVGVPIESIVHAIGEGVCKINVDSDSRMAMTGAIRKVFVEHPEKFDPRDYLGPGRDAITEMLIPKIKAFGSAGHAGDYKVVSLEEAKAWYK
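40 nM FBPA preincubated 10 min at RT with compound (up to 57.5 uM final), then substrate plus GAPDH/TPI/NAD/arsenate coupling and diaphorase/resazurin added. Fluorescence read after 20 min at RT, 525/598 nm.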
Numbers stand for hits; - = inactive; ? = inconclusive; . = not tested or not shown; + = active, no number; [ ] = remark or other dose. Unless noted, calls come from the whole dose curve; as a rule, active = well fitted curve in the direction sought with a large enough effect; inconclusive = small, poorly fitted or top-dose-only effect, or another doubt; inactive = no such curve, though single readings can be large; an effect the other way counts as inactive or inconclusive.

SMILES | Sm TGR inh | Cycloheximide cs | Shiga inhibitor | LmPK inh | Tb PYK inh | Giardia FBPA inh
O=C(/C=C/c1ccco1)NCC1CCCO1 (stereo not drawn) | 5µM | - | - | - | - | -
c1ccc(-c2onc(-c3ccco3)c2-c2ccc3c(c2)OCO3)cc1 | 50µM | - | - | - | - | -
CC(Nc1ccc(Br)cc1)C(=O)N/N=C/c1ccccc1OCc1ccccc1 (stereo not drawn) | - | - | - | - | - | -
COc1ccc(CNC(=O)CCc2c(C)nn(-c3ccc(N4CCCCC4)nn3)c2C)c(OC)c1 | - | . | . | . | - | .
CC1(C)CC(=O)C=C(c2ccc(COC(=O)C3CC3)cc2)C1=O | . | . | . | . | - | .
COc1ccc(C2=NN(C(=O)c3ccco3)C(c3ccco3)C2)cc1OC (stereo not drawn) | - | 14 | 41 | - | - | -
COc1cc(CC(C)N)cc2c1OCO2 (stereo not drawn) | . | . | . | . | - | .
COc1ccc(C(=O)NNC(=O)C2CC=CCC2)cc1 (stereo not drawn) | - | 25 | 43 | - | - | -
Cc1nn(CCCC(=O)NCCc2ccc(Cl)cc2)c(=O)c2c1sc1ccccc12 | - | . | . | . | - | .
CCCCCCCCN1C(=O)[C@H](CC(=O)NCCCOCCCC)C[C@@]2(C(=O)OCC)CCCC=C12 | . | . | . | . | - | .
COc1ccc2[nH]c(=O)c(CNc3cccc(C)c3)cc2c1 | - | 29 | - | - | - | ?
Cc1cccc(NC(=O)c2sc3nc4n(c(=O)c3c2C)N=C(c2ccc(F)cc2)CS4)c1C | - | . | . | . | - | .
COc1ccc2oc(=Nc3ccccc3)c(-c3nc4ccccc4[nH]3)cc2c1 | - | 59 | 71 | - | - | -
O=c1c2ccccc2nc(-c2cccs2)n1-c1ccc2ccccc2c1 | - | 29 | + | - | - | -
COc1ccccc1NC(=O)C1=C(C)Nc2nc(-c3ccco3)nn2C1c1ccccc1F (stereo not drawn) | ? | . | . | . | - | .
Cc1nc([N+](=O)[O-])c(SCC(N)=O)n1Cc1ccccc1 | - | - | - | - | - | -
COC(=O)[C@H](CCSC)NS(=O)(=O)c1ccccc1Br | - | - | - | - | - | -
COc1ccc(Br)cc1CNC(=O)CSc1cc(=O)n(C)c2ccccc12 | - | . | . | . | - | .
COc1cc(S(=O)(=O)NCCc2c(C)[nH]c3ccc(C)cc23)ccc1Br | - | . | . | . | - | .
O=c1c(-c2cc(F)cc(F)c2)nc2cnc(N3CCNCC3)nc2n1CCc1ccccc1 | . | . | . | . | - | -
COc1cc(C=C(c2nc3ccccc3s2)c2nc3ccccc3s2)cc(OC)c1O | - | 17 | - | - | - | ?
CC1CC(C)CN(S(=O)(=O)c2ccc(C(=O)N(C)Cc3ccccc3)cc2)C1 (stereo not drawn) | . | . | . | . | - | .
Cc1cccc(NC(=O)Cn2nnc(C(=O)Nc3ccccc3Br)c2N)c1C | - | . | . | . | - | .
O=Cc1cn(Cc2ccc(Br)cc2)c2ccccc12 | - | - | - | - | - | -
S=c1[nH]nc(Cc2ccccc2)n1-c1cccc2ccccc12 | - | - | - | 10µM | 3.5µM | -
SMILES | Sm TGR inh | Cycloheximide cs | Shiga inhibitor | LmPK inh | Tb PYK inh | Giardia FBPA inh
CN1CCN(C(=O)C2=C[C@@H](c3csc4ccccc34)C[C@@H](OCCCCO)O2)CC1 | 44.7µM | - | - | - | - | -
Cc1nc2ccc(NC(=O)c3cccc(C(F)(F)F)c3)cc2o1 | - | 21 | - | - | - | -
Cc1c(NC(=O)c2cc(Br)ccc2Cl)cccc1-n1cnnn1 | . | . | . | . | - | .
COc1ccc2nc(C)cc(N/N=C/c3cccc(OC)c3O)c2c1 | - | - | - | - | - | -
CC1CCCN(c2ccc(C(=O)NCc3ccco3)cc2[N+](=O)[O-])C1 (stereo not drawn) | - | - | 60.0 | - | - | -
COc1ccc(NC(=O)c2ccco2)cc1NC(=O)COc1ccccc1Cl | - | . | . | . | - | .
CCC(=O)Nc1ccc(C(=O)CSc2nc3ccccc3[nH]2)cc1 | - | - | - | - | - | -
COC(=O)c1ccc(NC(=O)c2ccccc2NS(C)(=O)=O)cc1 | - | 24 | 48 | - | - | -
CCOc1cccc(C(=O)c2ccc(O)c(O)c2O)c1 | . | . | . | . | . | 20µM
CN1CC(=O)N(CC(=O)Nc2cccc(C#N)c2)c2ccccc2C1=O | - | . | . | . | - | .
COc1ccc2c(COC(=O)c3n[nH]c4ccccc34)cc(=O)oc2c1 | - | 26 | 107 | - | - | -
COc1ccc(/C=N/NC(=O)CNC(=O)c2ccc3c(c2)OCCO3)cc1OC | - | - | - | - | - | -
O=C(CNC(=O)c1cccnc1)N/N=C/c1ccc(O)cc1O | - | 13.0 | - | - | - | -
C/C(=N\NC(=O)c1c(Cl)cnn1C)c1ccc(NC(=O)c2ccc(Br)o2)cc1 | - | 40 | 57 | - | - | .
CCC(OC(=O)CC1Sc2ccccc2NC1=O)C(=O)NCC1CCCO1 (stereo not drawn) | 25µM | - | - | - | - | -
O=C(CCc1nnc(CCCCc2ccccc2)o1)NCCCc1cccnc1 | - | - | - | - | - | -
Cc1ccc(S(=O)(=O)N/N=C/c2cccs2)cc1 | - | - | - | -[11.5 µM] | - | -
Oc1ccc2c(c1)oc1cc(O)ccc12 | - | 45.5 | 63.3 | - | - | -
C/C(=N/NC(=O)c1cc(C)[nH]n1)c1ccco1 | - | 27 | 42 | - | - | -
Fc1ccc(CO/N=C/C2=C(Cl)c3ccccc3CC2)cc1 | - | 12.2 | 79.7 | - | - | -
O=C(CSCc1ccc(F)cc1)Nc1ccccc1 | - | 30 | 53 | - | - | -
COc1cccc(-c2nc3ccccc3s2)c1O | . | 27 | - | - | - | -
Cc1cnc(CNc2cc(-c3ccc(N(C)C)cc3)ncn2)cn1 | . | . | . | . | . | -
Cc1ccnc(NC(=O)CNC(=O)c2ccc3ccccc3c2)c1 | - | . | . | . | - | .
COc1cccc(C2=NOC(C(=O)N3CCc4ccccc4C3)C2)c1 (stereo not drawn) | - | 12 | 26 | - | - | -
SMILES | Sm TGR inh | Cycloheximide cs | Shiga inhibitor | LmPK inh | Tb PYK inh | Giardia FBPA inh
Cc1ccc(-n2nc3ccc(NC(=S)NC(=O)/C=C/c4ccco4)cc3n2)cc1 | - | - | 37 | - | - | -
O=C1c2ccccc2C(=O)C1c1ccc(F)cc1 | . | . | . | . | - | .
c1ccc(CN=C2NN=C(c3cc4ccccc4o3)CS2)cc1 | - | 26 | 44 | - | - | -
O=C(Oc1cc(Cl)cc(Cl)c1)c1cnc2n(c1=O)CCS2 | ? | - | - | - | - | -
Cn1c(=O)c(C(=O)COC(=O)c2cc(-c3ccco3)nc3ccccc23)c(N)n(CC2CC2)c1=O | 3.5µM | 22 | - | - | . | -
O=C(O)c1ccc(NS(=O)(=O)c2ccsc2C(=O)O)c(O)c1 | . | . | . | . | . | -
Cc1cccc(OC(C)C(=O)Nc2ncn[nH]2)c1 (stereo not drawn) | - | . | . | . | - | .
O=C(/C=C/c1ccc(Cl)cc1)N1CCOCC1 | - | 35 | 54 | - | - | -
CCCOC(=O)/C(=C\C=C\c1ccccc1)NC(=O)c1ccccc1 | - | 16 | - | - | - | -
CN1CCc2c(sc(NC(=O)c3ccc(S(=O)(=O)N4CCCCCC4)cc3)c2C(N)=O)C1 | - | - | - | - | - | .
COc1ccccc1NC(=O)c1cc2c([nH]c1=O)CC(C)(C)CC2=O | - | . | . | . | - | .

Compound activity from PubChem BioAssay.
